Results on 13 compounds are retold here after PubChem BioAssay (NCI).

This is part of a sample that, as a whole, favours compounds with a hit. Of some 83,000 tested, about 20% had one in any assay.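 Activity criterion: percent growth below 10, measured after cells in 96-well plates were exposed to a single compound concentration for 48 hours.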 A number with no mark means an inactive call. Activity calls are given as the source filed them.

The test system of the assay is MDA-MB-468 breast. In words: NCI-60 one-dose screen, 48 h (100 = growth as untreated, 0 = no growth, -100 = all killed). The conditions noted are these: 10 µM unless noted.
In the case of `O=C1c2ccccc2C(=O)c2sc(Nc3ccc(Cl)cc3)nc21`, the growth was 28.6%.

For `CCCCn1c(-c2ccc(F)cc2)nc2cc(OC)c(OC)cc2c1=O`, the growth is 115%.

`Cc1ccc2c(c1)C(C)Cc1c(ncnc1-n1cnc3ccccc31)N2C` (stereo not drawn): the growth was 30.8%.

For `COc1cc2oc(-c3cccc(NC(=O)c4cccc([N+](=O)[O-])c4)c3)cc(=O)c2c(OC)c1OC`, the growth was -1.02% (active).

On to `CC(C)(C)OC(=O)Nc1ccc(-c2cccc(Oc3ccc4nnc(Cl)n4n3)c2)cc1`, for which the growth is 61.9%.

For the compound `Nc1c(C(=O)Nc2cccc3ncccc23)sc2nc3c(cc12)CN(Cc1ccccc1)CC3`, the growth is 31.4%.

As for `COC(=O)[C@H](Cc1ccc(O)cc1)NC(=O)[C@@H](OC)[C@@H]1Cc2cc3cc(OC4CC(OC5CC(O)C(O)C(C)O5)C(O)C(C)O4)c(C)c(O)c3c(O)c2C(=O)[C@H]1OC1CC(OC2CC(OC3CC(C)(O)C(O)C(C)O3)C(O)C(C)O2)C(O)C(C)O1` (stereo partly drawn), the growth is -25.5% (active).

On to `CCN(C(=O)c1ccc2c3c(cccc13)C=C2)c1ccccc1`, for which the growth is 84.3%.

In the case of `N#Cc1c(-c2cccs2)cc(-c2cnccn2)nc1SCC(=O)NNC(=S)Nc1ccc(F)cc1`, the growth was 122%.

With `O=C(Nc1ccccc1)c1cc(Cl)ccc1O`, the growth was 47.6%.

For the compound `CN(C)/C=C1\SC(=Nc2ccc(Cl)cc2)NC1=O`, the growth was 110%.

As to `C/C(=C(\c1ccc(OCCN2CCOCC2)cc1)c1ccc(OC(=O)C2CCCCC2)cc1)c1ccc(Cl)cc1`, the growth was 79.2%.

For `CCOC(=O)C1=C(C)NC(C)=C(C(=O)OCC)C1c1cc(Br)c(O)c(OC)c1`, the growth was 20.4%.
